Experiment [1] is described as follows: compounds binding Alexa647 anti-His antibody – biochemical, small-molecule microarray, 635 nm fluorescence, artefact control for SMM control protein annotation, primary screen (AID 1128).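 Also: score merges feature fluorescence with signal-to-noise for each printed compound spot.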 The conditions noted are these: higher = more signal.
In experiment [2] the test system is Human papillomavirus type 1a E7 protein (residues 1-88). The experiment is described as follows: HPV1a E7 small-molecule binders, primary screen, biochemical, small-molecule microarray, residues 1-88, 635 nm (AID 1129). The note with it: small-molecule microarray binding, fluorescence 635 nm; higher = more signal.
Experiment [3] concerns the target Focal adhesion kinase 1 (Homo sapiens) (UniProt Q05397). Kind of experiment: PTK2 protein binding on printed compound slides – biochemical, small-molecule microarray, 635/667 nm fluorescence, BSA, DTT, primary screen (AID 1130).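 Also: composite of spot emission at 667 nm and signal to noise over triplicate slides.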 The conditions noted are these: 635 nm fluorescence, higher = more signal.
The test system of experiment [4] is Fibrinogen (Alexa647-labelled). Kind of experiment: Alexa647-fibrinogen binding to printed small molecules – biochemical, small-molecule microarray, 635/667 nm fluorescence, artefact control for SMM control-protein annotation, profiling panel (AID 1131).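 Also: z-score merges 667 nm fluorescence with per-spot signal-to-noise over triplicate slides.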 The note with it: fibrinogen-A647 binding fluorescence, higher = more signal.
For experiment [5], the target named is Follistatin (Homo sapiens) (UniProt P19883). Kind of experiment: FST protein binding to printed compounds – biochemical, small-molecule microarray, 635/667 nm fluorescence, primary screen (AID 1132). The note with it: 635 nm fluorescence, higher = more signal.
The target in experiment [6] is Fibroblast growth factor 2 (Homo sapiens) (UniProt P09038). Kind of experiment: basic fibroblast growth factor binding to printed compounds – biochemical, small-molecule microarray, 635/667 nm fluorescence, primary screen (AID 1133). The note with it: FGF2, fluorescence 635/667, higher = more signal.
Experiment [7] can be described thus: JC-1 mitochondrial potential readout, lung cancer cells – cell-based, A549, JC-1 fluorescence, basal, 24 h, 100 nL, profiling panel (AID 1138).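 Also: A549 lung adenocarcinoma cells under basal conditions with no added stimulus; test concentration not given here.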 The conditions noted are these: higher = more signal.
The subject of the next experiment is Lefty1. The experiment is described as follows: Lefty1 protein binding to printed compounds – biochemical, small-molecule microarray, 635/667 nm fluorescence, primary screen (AID 1139). The conditions noted are these: fluorescence 635/667, higher = more signal.
The subject of experiment [8] is wheat germ agglutinin (Triticum aestivum), Alexa647-labelled. Kind of experiment: Alexa647-WGA lectin binding to printed small molecules – biochemical, small-molecule microarray, 635/667 nm fluorescence, artefact control for SMM control-protein annotation, profiling panel (AID 1140).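 Also: score merges 667 nm feature emission with signal to noise over triplicate slides.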 The conditions noted are these: WGA-A647 binding, 635 nm fluorescence, higher = more signal.

The target of experiment [9] is Luciferin 4-monooxygenase (Photinus pyralis) (UniProt P08659). The experiment is described as follows: inhibition of purified Photinus pyralis luciferase – biochemical, luminescence, purified enzyme, 2006 set, primary screen (AID 1141).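 Also: cell-free assay with purified firefly luciferase at 100 ng per well in PBS; test concentration not given here.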 The note with it: purified firefly luciferase, SteadyGlo luminescence, 30 min; higher = more signal, called active from +8 up or from −8 down.

The source made the active and inactive calls.

Chain of Luciferin 4-monooxygenase (Photinus pyralis) (P08659 whole entry, looked up): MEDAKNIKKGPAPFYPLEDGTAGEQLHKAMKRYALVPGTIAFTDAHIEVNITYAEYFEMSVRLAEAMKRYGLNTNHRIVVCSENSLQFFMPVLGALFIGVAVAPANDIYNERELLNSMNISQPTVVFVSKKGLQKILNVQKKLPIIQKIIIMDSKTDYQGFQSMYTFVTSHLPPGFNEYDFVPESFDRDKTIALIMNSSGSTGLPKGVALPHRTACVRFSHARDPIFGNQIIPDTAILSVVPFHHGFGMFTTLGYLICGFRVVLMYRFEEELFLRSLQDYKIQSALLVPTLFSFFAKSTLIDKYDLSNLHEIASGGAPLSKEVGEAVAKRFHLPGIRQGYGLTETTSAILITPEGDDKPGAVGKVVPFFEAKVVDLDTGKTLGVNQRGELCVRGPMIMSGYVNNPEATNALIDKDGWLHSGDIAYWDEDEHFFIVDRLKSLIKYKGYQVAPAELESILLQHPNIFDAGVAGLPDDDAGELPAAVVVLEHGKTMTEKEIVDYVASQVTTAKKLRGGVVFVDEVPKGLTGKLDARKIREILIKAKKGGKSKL
Chain of Follistatin (Homo sapiens) (P19883 whole entry, looked up): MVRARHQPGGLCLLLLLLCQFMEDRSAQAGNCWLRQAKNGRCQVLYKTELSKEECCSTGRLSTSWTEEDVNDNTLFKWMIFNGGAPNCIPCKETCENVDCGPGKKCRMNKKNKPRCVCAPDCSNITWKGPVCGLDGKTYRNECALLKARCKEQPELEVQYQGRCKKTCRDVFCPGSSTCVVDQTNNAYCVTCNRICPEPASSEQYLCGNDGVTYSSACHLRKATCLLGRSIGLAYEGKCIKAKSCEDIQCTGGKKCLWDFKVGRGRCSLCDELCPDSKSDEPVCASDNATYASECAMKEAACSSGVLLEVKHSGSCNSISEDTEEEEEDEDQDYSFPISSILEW
Chain of Focal adhesion kinase 1 (Homo sapiens) (Q05397 whole entry, looked up): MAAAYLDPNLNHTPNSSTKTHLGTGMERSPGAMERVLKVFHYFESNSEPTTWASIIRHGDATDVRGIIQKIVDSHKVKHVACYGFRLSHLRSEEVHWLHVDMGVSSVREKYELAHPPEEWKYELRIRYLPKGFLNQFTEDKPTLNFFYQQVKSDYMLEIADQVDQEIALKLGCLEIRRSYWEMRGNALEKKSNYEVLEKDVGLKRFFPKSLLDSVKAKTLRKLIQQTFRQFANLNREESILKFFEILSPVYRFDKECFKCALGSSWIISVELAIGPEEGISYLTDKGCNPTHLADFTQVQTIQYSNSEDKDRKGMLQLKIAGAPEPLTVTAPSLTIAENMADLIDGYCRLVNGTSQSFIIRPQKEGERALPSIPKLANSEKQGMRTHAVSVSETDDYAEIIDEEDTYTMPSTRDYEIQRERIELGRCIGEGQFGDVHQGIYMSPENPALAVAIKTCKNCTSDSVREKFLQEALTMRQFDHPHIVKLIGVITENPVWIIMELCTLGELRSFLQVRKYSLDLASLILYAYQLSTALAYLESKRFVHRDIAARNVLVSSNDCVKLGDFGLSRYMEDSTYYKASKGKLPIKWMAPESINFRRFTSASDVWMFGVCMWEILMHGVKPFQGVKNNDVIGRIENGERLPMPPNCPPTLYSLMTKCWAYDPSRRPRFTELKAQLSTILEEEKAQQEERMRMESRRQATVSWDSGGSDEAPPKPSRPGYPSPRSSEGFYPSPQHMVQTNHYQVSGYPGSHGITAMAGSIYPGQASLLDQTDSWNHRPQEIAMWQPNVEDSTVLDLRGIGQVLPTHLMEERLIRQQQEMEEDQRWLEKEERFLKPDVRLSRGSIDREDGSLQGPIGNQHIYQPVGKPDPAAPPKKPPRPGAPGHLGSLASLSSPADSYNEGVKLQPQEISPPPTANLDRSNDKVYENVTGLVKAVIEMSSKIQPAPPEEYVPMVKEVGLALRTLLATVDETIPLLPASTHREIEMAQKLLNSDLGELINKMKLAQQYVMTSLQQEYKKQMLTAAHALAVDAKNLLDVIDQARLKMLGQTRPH
Chain of Fibroblast growth factor 2 (Homo sapiens) (P09038 whole entry, looked up): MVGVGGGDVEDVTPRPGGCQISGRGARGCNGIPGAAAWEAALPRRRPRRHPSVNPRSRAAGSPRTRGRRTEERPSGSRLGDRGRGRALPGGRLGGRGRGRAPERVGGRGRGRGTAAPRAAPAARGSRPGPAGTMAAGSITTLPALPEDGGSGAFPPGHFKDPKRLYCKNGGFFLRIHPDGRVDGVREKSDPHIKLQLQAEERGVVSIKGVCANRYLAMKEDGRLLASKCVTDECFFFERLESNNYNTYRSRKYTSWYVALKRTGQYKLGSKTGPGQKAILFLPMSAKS

With `CC(C)(C)N1C(=O)[C@H]2[C@H]3[C@H](O)[C@H](O)CC(=NO[C@@H]4O[C@H](CO)[C@@H](O)[C@H](O)[C@H]4O)[C@H]3CC[C@H]2C1=O`, the composite z-score in [1] was 0.492; in [2], 0.15; in experiment [3] it was -0.0244; in experiment [4] it was -1.06; in [5], 0.86; in experiment [6], 0.348. Besides, the figures for the composite z-score (in the experiment on Lefty1; in experiment [8]) were 0.585 and -0.297, respectively. Further, the z-score in experiment [7] was -1.43; in experiment [9], 0.585 (inactive).
Regarding `CCOC(=O)NN=C1C[C@@H](O)[C@@H](O)[C@@H]2[C@@H]3C(=O)N(c4cccc(Oc5ccccc5)c4)C(=O)[C@@H]3CC[C@H]12`, the composite z-score came out at 0.141 in experiment [1]; 0.34 in experiment [2]; 0.0494 in [3]; 0.641 in experiment [4]; 0.519 in experiment [5]; 0.374 in [6]. Further, the composite z-score with Lefty1 was 0.365; in [8], 0.01. Further, the results for the z-score in [7] and in experiment [9] were 0.471 and -0.219 (inactive), respectively.
Turning to `CCCCC#C[C@@H]1C=C[C@H](OC(C)=O)[C@@H](COC(C)=O)O1`, the composite z-score was 0.113 in [1]; 0.283 in experiment [2]; -0.0443 in experiment [3]; 0.88 in experiment [4]; 0.248 in [5]; 0.316 in experiment [6]. In addition, the figures for the composite z-score (in the experiment on Lefty1; in experiment [8]) were 0.487 and 0.219, respectively. In addition, the z-score was -0.79 in experiment [7] and -1.41 (inactive) in experiment [9].
On to `Cc1ccc(S(=O)(=O)N[C@@H]2COC(=O)[C@@H](C)COC(=O)CC=C[C@H]2C)cc1`, for which the composite z-score in experiment [1] is 0.204; in experiment [2], 0.389; in experiment [3], -0.033; in [4], 0.466; in [5] it was 0.516; in experiment [6], 0.636. The composite z-score is 0.383 with Lefty1 and -0.0537 in experiment [8]. The z-score in experiment [7] was 0.493; in experiment [9] it was -0.836 (inactive).
Regarding `O=C1C[C@@H](O)[C@@H](O)[C@@H]2[C@@H]3C(=O)N(C[C@@H]4CCCO4)C(=O)[C@@H]3CC[C@H]12`, the composite z-score is 0.284 in [1]; 0.569 in [2]; -0.266 in [3]; 0.684 in experiment [4]; 0.236 in [5]; 0.538 in experiment [6]. The composite z-score in the experiment on Lefty1 came out at 0.548; in [8], 0.085. The results for the z-score in experiment [7] and in experiment [9] were 0.991 and -0.635 (inactive), respectively.
In the case of `O=C1C[C@@H](O)[C@@H](O)[C@@H]2[C@@H]3C(=O)N(c4cccc(Oc5ccccc5)c4)C(=O)[C@@H]3CC[C@H]12`, the composite z-score in [1] was -0.0123; in experiment [2] it was 0.818; in experiment [3] it was -0.031; in experiment [4], 0.345; in experiment [5] it was 0.505; in [6], 0.31. The composite z-score worked out at 0.471 in the experiment with Lefty1 and 0.268 in experiment [8]. The figures for the z-score in [7] and in experiment [9] were 1.23 and -0.275 (inactive), respectively.
As to `CO[C@H]1COC(=O)CC=C[C@@H](C)[C@H](OC)COC(=O)CCC[C@@H]1C`, the composite z-score in experiment [1] was 0.165; in experiment [2] it was -0.289; in experiment [3], -0.735; in experiment [4], -0.511; in experiment [5], 0.776; in experiment [6], 1.15. For the same compound, the composite z-score was 0.945 with Lefty1 and -0.173 in experiment [8]. For the same compound, the values for the z-score in experiment [7] and in experiment [9] were -0.738 and 1.09 (inactive), respectively.
`COC(=O)[C@@H]1CC[C@H](C)[C@@H](c2ccc(C)cc2)N1C(=O)c1ccc(C=NOCC[C@@H]2C=C[C@H](OC(C)=O)[C@@H](COC(C)=O)O2)cc1`: the composite z-score in experiment [1] is 2.68; in experiment [2], 0.895; in [3], -0.125; in experiment [4], 0.316; in experiment [5], 0.47; in [6], 0.614. For the same compound, the results for the composite z-score (with Lefty1; in experiment [8]) were 0.605 and 0.175, respectively. The results for the z-score in experiment [7] and in experiment [9] were -0.512 and 0.963 (inactive), respectively.
As for `Cc1cc2c(nc1C)CCCCN2CC(C)ON=C[C@@H](C)[C@H](OCc1ccccc1)C(C)C` (stereo not given in full), the composite z-score in experiment [1] is 1.92; in experiment [2], -0.598; in experiment [3] it was -0.69; in experiment [4], -2.1; in experiment [5], -1.88; in experiment [6] it was -1.78. Besides, the composite z-score with Lefty1 is -0.913; in experiment [8] it was -0.765. Besides, the z-score was -1.26 in experiment [7] and -0.29 (inactive) in experiment [9].
As to `C[C@@H](ON=C1[C@H]2CCn3c(=O)n(-c4ccccc4)c(=O)n3[C@H]2[C@H](O)[C@@H]2O[C@H]12)c1cn([C@@H]2COC[C@H]2O)nn1`, the composite z-score is -0.0522 in [1]; 0.619 in experiment [2]; 0.0584 in experiment [3]; 0.544 in experiment [4]; 0.414 in [5]; 0.433 in experiment [6]. In addition, the values for the composite z-score (in the experiment with Lefty1; in [8]) were 0.691 and 0.0978, respectively. Moreover, the figures for the z-score in [7] and in experiment [9] were -0.339 and 0.704 (inactive), respectively.
For `COC(=O)CC=C[C@@H](C)[C@@H](C=NO[C@@H]1O[C@H](COC(C)=O)[C@@H](OC(C)=O)[C@H](OC(C)=O)[C@H]1OC(C)=O)NS(=O)(=O)c1ccc(C)cc1`, the composite z-score in experiment [1] was -0.588; in experiment [2], -0.231; in [3], 0.14; in experiment [4] it was -0.083; in experiment [5], 0.484; in experiment [6], 0.35. Besides, the values for the composite z-score (with Lefty1; in experiment [8]) were 0.647 and -0.986, respectively. Further, the results for the z-score in experiment [7] and in [9] were -0.63 and 1.08 (inactive), respectively.
Take `C[C@H](ON=C1[C@H]2CCn3c(=O)n(-c4ccccc4)c(=O)n3[C@H]2[C@H](O)[C@@H]2O[C@H]12)c1cn([C@H](CO)Cc2ccccc2)nn1`: the composite z-score in experiment [1] is -0.692; in experiment [2] it was 0.588; in experiment [3], 0.273; in [4] it was 0.985; in experiment [5] it was 0.3; in experiment [6], 0.646. Also, the composite z-score with Lefty1 was found to be 0.572; in experiment [8] it was 0.742. In addition, the values for the z-score in [7] and in experiment [9] were -0.717 and -0.0281 (inactive), respectively.
For the compound `CCOC(=O)[C@H](CC(C)C)NC(=O)CCC1CC(OC(=O)NCc2ccc3c(c2)OCO3)CC2(CCCC(COC(=O)NCC3CCCCC3)O2)O1` (stereo not given in full), the composite z-score in [1] is 1.18; in experiment [2] it was 0.939; in experiment [3] it was -0.217; in experiment [4], -0.195; in experiment [5] it was 1.18; in experiment [6] it was 0.928. The composite z-score came out at 1.63 in the experiment on Lefty1 and 0.584 in [8]. For the same compound, the z-score in [7] was 0.0853; in [9], 0.885 (inactive).
For `CO[C@H]1COC(=O)CC=C[C@H](C)COC(=O)[C@@H](C)NC(=O)CC=C[C@@H]1C`, the composite z-score is 2.07 in [1]; -0.696 in experiment [2]; -0.775 in [3]; -1.32 in experiment [4]; 1.29 in experiment [5]; 0.654 in experiment [6]. Moreover, the figures for the composite z-score (in the experiment with Lefty1; in [8]) were 1.72 and -0.52, respectively. Further, the z-score in [7] is -1.61; in experiment [9], 0.917 (inactive).
Turning to `CC(C)=CCCC(C)=CCON=C1C[C@@H](O)[C@@H](O)[C@@H]2[C@@H]3C(=O)N(c4ccc(F)cc4F)C(=O)[C@@H]3CC[C@H]12`, the composite z-score in [1] was 1.33; in experiment [2], 1.21; in [3], 0.631; in experiment [4] it was 0.333; in experiment [5] it was 0.705; in experiment [6], 0.256. Besides, the results for the composite z-score (with Lefty1; in experiment [8]) were 0.515 and 0.335, respectively. Further, the z-score was -0.63 in experiment [7] and 0.443 (inactive) in [9].
Consider `COc1cccc([C@H]2Oc3ccc(OC)cc3C(=NO[C@@H]3O[C@H](COC(C)=O)[C@@H](OC(C)=O)[C@H](OC(C)=O)[C@H]3OC(C)=O)[C@@H]2O)c1`, for which the composite z-score in [1] is 0.238; in experiment [2] it was 0.23; in experiment [3] it was 0.478; in experiment [4], -0.339; in experiment [5] it was -0.0006; in experiment [6], 0.192. Besides, the composite z-score is 0.228 in the experiment with Lefty1 and -0.639 in experiment [8]. In addition, the z-score in [7] is -0.172; in [9] it was 0.713 (inactive).

The record behind these values is PubChem BioAssay.
